Measured values as given in PubChem BioAssay AID1903 (Southern Research Specialized Biocontainment Screening …, 2009).
The whole screen tested about 310,000 compounds, of which about 1,200 (0.39%) were called active. No rule for the calls is given here. The list is a sample of the results. Measured potencies and affinities stand elsewhere.

Each compound was assayed against Large T antigen (Simian virus 40) (UniProt P03070) (assay: SV40 large T antigen inhibitors, biochemical (AID 1903)). Settings: SV40 large T antigen ATPase/helicase inhibition assay; at 20 µM; stronger effect = higher value.
Chain of Large T antigen (Simian virus 40) (P03070 whole entry, looked up): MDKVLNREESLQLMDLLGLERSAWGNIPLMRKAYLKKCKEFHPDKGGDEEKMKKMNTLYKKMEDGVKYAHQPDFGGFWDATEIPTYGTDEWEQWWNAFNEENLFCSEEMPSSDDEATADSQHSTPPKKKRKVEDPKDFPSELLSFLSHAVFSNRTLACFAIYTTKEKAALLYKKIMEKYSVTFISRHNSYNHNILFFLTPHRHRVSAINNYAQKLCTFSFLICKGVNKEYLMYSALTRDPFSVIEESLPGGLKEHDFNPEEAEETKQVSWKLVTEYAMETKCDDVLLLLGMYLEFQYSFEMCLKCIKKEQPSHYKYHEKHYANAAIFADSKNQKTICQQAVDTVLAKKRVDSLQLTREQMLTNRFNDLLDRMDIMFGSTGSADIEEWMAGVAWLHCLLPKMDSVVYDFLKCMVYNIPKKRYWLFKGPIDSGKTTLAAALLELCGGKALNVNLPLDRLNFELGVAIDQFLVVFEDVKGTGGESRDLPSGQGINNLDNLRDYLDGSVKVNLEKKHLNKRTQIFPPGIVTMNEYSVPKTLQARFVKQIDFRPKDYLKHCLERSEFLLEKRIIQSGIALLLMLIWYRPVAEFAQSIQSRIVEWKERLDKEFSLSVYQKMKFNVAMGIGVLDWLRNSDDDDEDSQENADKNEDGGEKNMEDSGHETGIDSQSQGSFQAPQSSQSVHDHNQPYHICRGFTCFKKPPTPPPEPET

inhibition, inactive:
N#C/C(=C\c1coc2ccccc2c1=O)C(N)=S 11.5%, O=C1NN(c2ccccc2)C(=O)/C1=C\c1coc2ccc(O)cc2c1=O 51.3%, COc1ccc(CCNC(=O)C/C(C)=N/NC(=O)C23CC4CC(CC(C4)C2)C3)cc1OC 5.44%, COC(=O)C1=C(C)N(Cc2ccco2)C(=O)/C1=C\c1ccc([N+](=O)[O-])cc1 31.3%, COc1ccc(NC(=O)CC2C(=O)N(Cc3ccco3)C(=S)N2C(C)C)cc1 (stereo not drawn) 12%, COC(=O)C1=C(C)N(Cc2ccco2)C(=O)/C1=C\c1ccc(N(C)C)cc1 3.05%, COc1ccc(-n2c(C)cc(/C=C3\SC(=S)N(Cc4ccco4)C3=O)c2C)cc1 2.87%, COc1ccc(N2C(=O)CC(c3cc(OC)c(OC)c(OC)c3)CC2=O)cc1 8.69%, COC(=O)c1nn(-c2nc(-c3ccc(OC)c(OC)c3)cc(C(F)(F)F)n2)cc1[N+](=O)[O-] 9.35%, Cc1ccc(Sc2ccc(/C=C3/C(=O)NN(c4ccccc4)C3=O)o2)cc1 20.1%, O=C1NN(c2ccccc2)C(=O)/C1=C/c1ccc(Sc2ccc(Cl)cc2)o1 11.2%, COC(=O)c1ccc(N2NC(=O)/C(=C/c3ccc(-c4ccc(Cl)c(C(=O)O)c4)o3)C2=O)cc1 37%, O=C1NN(c2ccc(Cl)c(Cl)c2)C(=O)/C1=C/c1ccc(-c2ccccc2C(=O)O)o1 28.4%, O=C1NN(c2cccc(Br)c2)C(=O)/C1=C/c1ccc(-c2cc([N+](=O)[O-])ccc2O)o1 38.2%, N=C1/C(=C\c2ccc(-c3cc(Cl)cc(Cl)c3)o2)C(=O)N=C2SC=C(c3ccccc3)N12 -1.62%, N=C1/C(=C\c2ccc(-c3cccc(Cl)c3)o2)C(=O)N=C2SC=C(c3ccccc3)N12 7.39%, COc1ccc(Sc2ccc(/C=C3\C(=O)NN(c4ccccc4)C3=O)o2)cc1 32.2%, COc1ccccc1N1CCN(CC(O)c2ccccc2)CC1 (stereo not drawn) -5.22%, CC(=O)Nc1nc2ccc(S(=O)(=O)N3CCCCC3)cc2s1 11.1%, CCSC1=NCCN1S(=O)(=O)c1ccc(NC(C)=O)cc1 4.92%, CN(C(=O)c1ccc2c(c1)CCN2S(C)(=O)=O)c1ccccc1 -0.23%, Cc1cc(C)c2c(=O)[nH]c(SCc3ccccc3C)nc2n1 1.53%, CCC(=O)Oc1ccc(C(=O)Nc2cccc(NC(=O)c3ccco3)c2)cc1 -2.07%
